Data reported in PubChem BioAssay (EPA / NIEHS).
Activity calls are given as the source filed them. The calls were made as follows: active = hit-call score of the fitted dose curve at least 0.9, where 1 is the maximum; inactive = score below 0.9.

What follows are compounds tested on Macrophage colony-stimulating factor (MCSF), CSF1 (gene 1435) (assay: BSK_hDFCGF_MCSF: BioMAP Diversity Plus: hDFCGF Assay for Macrophage colony-stimulating factor (MCSF) Biomarker Activity (AID 2283060)). Conditions: primary human foreskin fibroblasts; actives raise or lower the signal.
In short: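 Human foreskin fibroblast primary cultures; M-CSF measured by ELISA 24 hours after chemical dosing. Bidirectional fitting relative to DMSO, with overt cytotoxicity tracked by parallel SRB total-protein staining (0.1% SRB, 10% TCA fixation, 560 nm).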

| Structure (SMILES) | outcome | AC50 |
| --- | --- | --- |
| Cc1ccc(-c2cc(C(F)(F)F)nn2-c2ccc(S(N)(=O)=O)cc2)cc1 | inactive | – |
| O=C1O[C@H]([C@H](O)CO)C(O)=C1O | inactive | – |
| CCCCc1nc2cccnc2n1Cc1ccc(-c2ccccc2-c2nnn[nH]2)cc1 | inactive | – |
| CCCC(=O)O | inactive | – |
| CCCCOC(=O)CCCCC(=O)OCCCC | inactive | – |
| CC(C)NCC(O)c1ccc(O)c(O)c1 (stereo not given) | inactive | – |
| Cn1cnc2c1c(=O)[nH]c(=O)n2C | inactive | – |
| O=C(Oc1ccccc1)c1cccc(C(=O)Oc2ccccc2)c1 | inactive | – |
| O=C(O)c1[nH]n(-c2ccc(S(=O)(=O)O)cc2)c(=O)c1N=Nc1ccc(S(=O)(=O)O)cc1 | inactive | – |
| CCCCC(CC)CO (stereo not given) | inactive | – |
| CCc1cc(C2=C(C(=O)O)N(c3ccccc3C(F)(F)F)S(=O)(=O)c3ccccc32)cc2c1OCO2 | inactive | – |
| O=C(N[C@@H](c1ccccc1)[C@@H]1CCCCN1)c1cccc(C(F)(F)F)c1Cl | inactive | – |
| CCC(C)N(C)C(=O)c1cc2ccccc2c(-c2ccccc2Cl)n1 (stereo not given) | inactive | – |
| CCCCCCCCCCCCCCOS(=O)(=O)O | – | 9.53 µM (active) |
| CCCCCCCC(=O)OC | inactive | – |
| CC(C)c1cccc(C(C)C)c1NC(=O)NS(=O)(=O)c1cc(C(C)(C)O)co1 | inactive | – |
| CCN(CC)CCOc1ccc(C(=C(Cl)c2ccccc2)c2ccccc2)cc1 | – | 10.4 µM (active) |
| c1ccc2occc2c1 | inactive | – |
| CCCCCCC(C=O)=Cc1ccccc1 | inactive | – |
| COC(=O)CCC(=O)OC | inactive | – |
| COC(=O)CCCC(=O)OC | inactive | – |
| CN(C)C(=O)NC1(c2ccccc2)CCN(CC[C@@]2(c3ccc(F)c(F)c3)CN(C(=O)c3ccccc3)CCO2)CC1 | inactive | – |
| CC(=O)S[C@H](C(=O)N[C@H]1Cc2ccccc2[C@H]2CCC[C@@H](C(=O)O)N2C1=O)C(C)C | inactive | – |
| CC(=O)OC1CC(C)OC(C)O1 (stereo not given) | inactive | – |
| O=C1CCCCC1 | inactive | – |
| Nc1nc(Cl)nc2c1ncn2[C@H]1C[C@H](O)[C@@H](CO)O1 | – | 1.01 µM (active) |
| Cc1c(C)c2c(c(C)c1O)CCC(C)(COc1ccc(CC3SC(=O)NC3=O)cc1)O2 (stereo not given) | – | 11.7 µM (active) |
| CCCCC(CC)COP(=O)(OCC(CC)CCCC)OCC(CC)CCCC (stereo not given) | inactive | – |
| O=C(O)c1cccnc1 | inactive | – |
| O=C(O)CC(O)(CC(=O)O)C(=O)O | inactive | – |
